The source of these data is PubChem BioAssay AID504660 (National Center for Advancing Translational Sciences (NCATS), 2011).

Out of some 360,000 compounds screened, about 3,700 (1%) were called active. This is one part of a sample in which actives are shown more often than they occur. Values without a mark were called inactive. Rule as the data show it: active = activation above about 30%; inactive = the rest.

The target in the experiment is D(1A) dopamine receptor (Homo sapiens) (UniProt P21728). Briefly: Allosteric Agonists of the Human D1 Dopamine Receptor: qHTS. Also: 0% is about no effect. The note with it: HEK293 T-REx D1 cells, calcium flux, agonist mode; at 2 µM; hits give high values. An outline of the steps: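 Tetracycline-induced HEK293 TREx D1 cells, force-coupled to calcium signalling, were dye-loaded with a no-wash calcium kit. Compound was pin-added after a 10 s baseline. Fluorescence was read kinetically at 1 cycle/s for 180 s, with calcium rises flagged as agonism.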
Sequence of D(1A) dopamine receptor (Homo sapiens) (P21728 whole entry, looked up): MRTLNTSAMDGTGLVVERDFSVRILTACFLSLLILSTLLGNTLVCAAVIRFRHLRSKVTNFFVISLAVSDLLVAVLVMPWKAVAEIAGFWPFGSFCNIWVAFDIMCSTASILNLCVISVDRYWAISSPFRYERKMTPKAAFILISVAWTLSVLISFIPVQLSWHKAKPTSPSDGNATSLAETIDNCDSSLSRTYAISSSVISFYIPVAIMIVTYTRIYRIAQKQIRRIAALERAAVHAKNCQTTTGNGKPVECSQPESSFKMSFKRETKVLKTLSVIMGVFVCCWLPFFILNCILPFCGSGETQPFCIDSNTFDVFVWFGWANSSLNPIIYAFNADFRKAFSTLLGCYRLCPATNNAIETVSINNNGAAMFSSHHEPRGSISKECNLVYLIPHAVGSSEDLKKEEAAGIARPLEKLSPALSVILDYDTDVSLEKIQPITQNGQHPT
Turning to `Cc1cc2c(s1)c1cnn(Cc3cc(F)c(Cl)cc3Cl)c(=O)c1n2C`, the activation was -0.162%.
As for `O=C(CNC(=O)c1ccc(Cl)cc1Cl)OC(C(=O)Nc1cc(C(F)(F)F)ccc1Cl)c1ccccc1` (stereo not drawn), the activation was 6.6%.
Turning to `CCCN(CCC)S(=O)(=O)c1ccc(C(=O)NNC(=O)c2cc(OC)c(OC)c(OC)c2)cc1`, the activation is 6.23%.
Take `O=C(NCCN1C(=O)S/C(=C\c2cccnc2)C1=O)c1ccc(S(=O)(=O)N2CCCC2)cc1`: the activation is 1.07%.
With `Cc1ccc(-c2nnc3c4ccccc4c(C)nn23)cc1NC(=O)c1cccc(Br)c1` the figure was -0.644%.
The result for `COc1c(F)c(F)c(C(=O)O)c(Nc2ccccc2C)c1F` reads 1.04%; that for `O=C(Nc1cccc2cccnc12)C(F)(F)F`, 0.559%.
For the molecule `CCOC(=O)c1ccc(NC(=O)C2CC(=O)N(c3ccc(C(C)C)cc3)C2)cc1` (stereo not drawn), the activation is 0.0656%.
As to `COc1cccc2cc(-c3nc(Cl)c4c5c(sc4n3)CC(C)CC5)c(=O)oc12` (stereo not drawn), the activation is -0.914%.
For the molecule `Cc1ccc(Nc2nc(CSc3nnnn3-c3ccccc3)cc(=O)[nH]2)cc1`, the activation is 0.0289%.
For the molecule `CCCCNC(=O)c1c[nH]c2ccc(S(=O)(=O)Nc3ccc(OCC)cc3)cc2c1=O`, the activation is 5.78%.
With `COc1ccc(CCC(=O)NCCc2csc(-c3ccc(Cl)cc3)n2)cc1` the figure was 5.93%; with `COC(=O)CN1C(=O)CSc2ccc(S(=O)(=O)Nc3cc(C)ccc3C)cc21`, -2.48%; with `CC1CCCN(c2cc3c(cc2F)c(=O)c(S(=O)(=O)c2cccc(Cl)c2)cn3Cc2ccccc2)C1` (stereo not drawn), -0.839%.
As for `Cc1cccc(NC(=O)CN(c2ccc(C(C)C)cc2)S(=O)(=O)c2c(C)nn(C)c2C)c1C`, the activation was 3.58%.
`Cn1c(=O)[nH]c(=O)c2c1nc(NCCc1ccccc1)n2Cc1ccc(F)cc1`: the activation is -2.2%.
For `O=C(/C=C/c1ccc(N2CCOCC2)cc1)c1ccccc1`, the activation is 108% (active).
`COC1=C/C(=C/c2c(N)n3nc(CC(=O)N4CCOCC4)sc3nc2=O)C=CC1=O`: the activation is 8.23%.
The result for `CCc1nc2ccc(C(=O)N3CCN(c4cc(Cl)ccc4C)CC3)cc2nc1CC` reads 5.95%; that for `CCOc1ccc(N(Cc2ccccc2)C(=O)c2nc(S(C)(=O)=O)ncc2Cl)cc1`, 1.14%; that for `COC(=O)c1ccc(NC(=O)c2cc(S(=O)(=O)N3CCC(C)CC3)cn2C)cc1`, 6.51%.
The result for `O=C(CN1C(=O)/C(=C/c2ccccc2F)Sc2ccccc21)NCc1cccnc1` reads 4.38%.
`CN(C)CCCN(C(=O)c1ccc(S(=O)(=O)N2CCCCCC2)cc1)c1nc2ccc(Br)cc2s1`: the activation was 42.8% (active).
The result for `CCOC(=O)/C(C#N)=C\c1c(C)cc(C)c(COC(C)=O)c1C` reads 0.226%; that for `CC(O)CNCCOc1cccc(Oc2ccccc2)c1` (stereo not drawn), 4.04%; that for `Cc1nn(C)cc1N1C(=O)c2cccc3c(N)ccc(c23)C1=O`, 244% (active).
With `O=Cc1cn(-c2ccccc2)nc1-c1ccccn1` the figure was -0.0617%; with `COC(=O)C[n+]1cccc2ccccc21`, 87.9% (active); with `CCC(C(=O)Nc1cccc(-c2nc3cccnc3s2)c1C)c1ccccc1` (stereo not drawn), 6.2%.
As to `CCOC(=O)/C(C#N)=C/c1ccc(N2CCCCC2)cc1`, the activation was 68.9% (active).
With `COc1cccc2c1cc1c(=O)n(CC(=O)N3CCN(c4cccc(Cl)c4)CC3)nc(C)n12`, the activation was -0.0969%.
Turning to `Cc1ccc(NC(=O)Cn2c(=O)n(-c3ccccc3)c(=O)c3c4c(sc32)CCCC4)cc1`, the activation was 4.64%.
`Cc1ccc(Cl)cc1N1CCN(C(=O)c2cnc3c(-c4ccc(F)cc4)c(C)nn3c2C)CC1`: the activation is 1.96%.
Regarding `COc1cc(OC)c(N2CC(C(=O)Nc3cc(Cl)ccc3N3CCOCC3)CC2=O)cc1Cl` (stereo not drawn), the activation was 6.25%.
With `Cc1cccc(-n2c(C)cc(/C=N\NC(=O)c3cccs3)c2C)c1`, the activation is 36.3% (active).
For `CCc1ccc(NC(=O)CN2CCC(C(=O)c3ccc(OC)cc3)CC2)cc1`, the activation was 2.75%.
The result for `CCOC(=O)CC1C(=O)NCCN1c1nc2c(C)cccn2c(=O)c1/C=C1\SC(=S)N(C(C)CC)C1=O` (stereo not drawn) reads 265% (active); that for `O=S(=O)(Nc1cccc2cccnc12)c1cccc2cccnc12`, 23.3%; that for `C=CCSc1nnc(N2C(=O)C(O)=C(C(=O)c3ccco3)C2c2ccc(F)cc2)s1` (stereo not drawn), 54.8% (active).
Regarding `CC(=O)c1c(C)[nH]c(C(=O)COC(=O)c2cccc(S(=O)(=O)N(C)c3ccccc3)c2)c1C`, the activation is 31.9% (active).
`Cc1ccc(S(=O)(=O)N2CCC(C(=O)Nc3cc(C)ccc3C)CC2)cc1`: the activation was 1.28%.
`CC(C)(C)C(=O)/C(C#N)=C/c1ccc(O)cc1`: the activation was 6.88%.
On to `Cn1nnnc1SCCCNCc1ccc(Cl)cc1`, for which the activation is 8.22%.
Consider `CCc1ccccc1NC(=O)c1sc2nc3c(cc2c1N)CN(Cc1ccccc1)CC3`, for which the activation is 0.298%.
For `COCCCNC(=S)N1CCN(c2nc(-c3cccc(OC)c3)cs2)CC1`, the activation is 6.03%.
The result for `CCCCCn1c(=O)[nH]c2cc(C(=O)Nc3cc(C)cc(C)c3)ccc2c1=O` reads 0.484%; that for `Cn1nnnc1SCCNCc1ccc(Cl)c(Cl)c1`, -0.329%.
With `C=CCC1=C/C(=C\c2c(N)n3nc(CC(=O)N4CCOCC4)sc3nc2=O)C=C(OC)C1=O` the figure was 38.1% (active); with `COc1ccc(C(=O)C2CCCN(S(=O)(=O)c3cccc(C)c3)C2)c(C)c1` (stereo not drawn), 12.7%; with `CCn1c(CN2CCC(C)CC2)nc2cc(NC(=O)c3ccccc3[N+](=O)[O-])ccc21`, 0.209%.
In the case of `Cc1ccc(OCCNC(=O)CCNS(=O)(=O)c2ccc(Br)cc2)cc1`, the activation is 74% (active).
The result for `NC(=O)C1=C[C@@H](c2csc3ccccc23)C[C@@H](OCc2ccc(CO)cc2)O1` reads 11.8%; that for `COc1c(C(=O)N2CCCC2)ccc2ccccc12`, 1.37%.
On to `CCCn1c(=O)c(-c2ccccc2)c(O)c2ccccc21`, for which the activation was 0.534%.
The result for `Cc1ccc(Cl)cc1NC(=O)/C(C#N)=C\c1cn(Cc2ccc(F)cc2)c2ccccc12` reads 6.19%; that for `COC(=O)c1cccc(NC(=O)CSc2nc(C)cc(=O)[nH]2)c1`, 1.14%; that for `CN(C)CCCNC(=S)N1CCN(c2nc(-c3ccccc3)cs2)CC1`, 32.3% (active).
Consider `CCc1c(C)sc(NC(=O)C2c3ccccc3Oc3ccccc32)c1C(=O)OC(C)C`, for which the activation was -0.651%.
As for `Cc1cccc2cc3c(N)c(C(=O)N4CCCc5ccccc54)sc3nc12`, the activation was 60.4% (active).
Consider `Cc1cc(OCC(=O)NCC2(N(C)C)CCCCC2)cc(C)c1Cl`, for which the activation was 9.34%.
Consider `Cc1cccc(NC(=O)N2CCCCCC2)c1C`, for which the activation was 0.571%.
Regarding `O=C(NNC(=S)NC(=O)c1cn(-c2ccccc2)nc1-c1ccccc1)c1ccncc1`, the activation is 6.27%.
Consider `COc1ccc(NC(=O)c2ccc3oc(=O)c(S(=O)(=O)c4ccc(F)cc4)cc3c2)c(OC)c1`, for which the activation is -0.0208%.
With `O=C(OCCN=C1NS(=O)(=O)c2ccccc21)c1cccc([N+](=O)[O-])c1` the figure was 3%; with `O=C(N/N=C/c1sc(N2CCCCC2)nc1-c1cccs1)c1cccnc1`, 32.8% (active); with `Cc1ccc2nc(N3CCN(c4cccc(Cl)c4)CC3)c3nnnn3c2c1`, 0.249%.
With `O=S(=O)(NCC1CC1)c1ccc(F)c(Cl)c1` the figure was 0.965%.
The result for `Cc1ccccc1-n1c(C)cc(/C=N/NC(=O)c2ccc(CN3CCOCC3)cc2)c1C` reads 9.59%; that for `Cn1nnc(NC(=S)NC(=O)c2ccccc2)n1`, 4.22%.
Regarding `CCCn1c(NCc2ccc(N(CC)CC)cc2)nc2ccccc21`, the activation was 15.4%.
With `CCOc1ccccc1NC(=O)C1=C(C)Nc2ncnn2C1c1ccc(NC(C)=O)cc1` (stereo not drawn) the figure was 1.04%.
As to `COc1ccccc1Nc1cc(C(=O)NCCCN(C)C2CCCCC2)c2ccccc2n1`, the activation was 183% (active).
Turning to `CCCn1nc(C(=O)N2CCCc3ccccc32)c2ccccc2c1=O`, the activation is 0.113%.
In the case of `O=c1c(NCc2cccs2)nccn1-c1ccccc1`, the activation is 2.15%.
For `COc1ccc(C(=O)NC(=S)NNC(=O)c2c(-c3ccccc3)noc2C)cc1`, the activation is 86.2% (active).
Regarding `CCc1ccc(S(=O)(=O)Nc2cc3c(C(=O)OCc4ccccc4)c(C)oc3c3ccccc23)cc1`, the activation was 5.87%.
For the molecule `Nc1cc(N2CCCCCC2)c2nonc2c1[N+](=O)[O-]`, the activation was 34.1% (active).
The result for `N#Cc1nc(Nc2cc(F)cc(Cl)c2)nc(NC2CCCC2)n1` reads 11.1%; that for `Cc1ccc(-c2cc(C(F)(F)F)c(C#N)c(SCC(=O)Nc3ccccc3)n2)cc1`, 76.6% (active).
With `CN(C)CCCNC(=S)N1CCC(c2nc3ccccc3[nH]2)CC1` the figure was -0.699%; with `O=C1CCCc2cc(S(=O)(=O)N3CCCC(C(=O)NCc4ccccc4)C3)ccc2N1` (stereo not drawn), 1.11%.
Turning to `Cc1cc(Br)ccc1NC(=O)Cn1cnc2sc(C)c(S(=O)(=O)N3CCN(C)CC3)c2c1=O`, the activation is 2.4%.
The result for `Cc1cccc(-n2cc(CN3CCN(C(=O)c4ncn[nH]4)CC3)c(-c3cccc(F)c3)n2)c1` reads 1.07%.
On to `Cc1sc(C2C(C#N)=C(N)N(c3cccc(Cl)c3)C3=C2C(=O)CCC3)cc1CN1CCOCC1` (stereo not drawn), for which the activation is -0.583%.
For `Cc1ccc(-c2nc3cccc(C)n3c2Nc2ccc3c(c2)OCCO3)cc1`, the activation was -0.166%.
As to `Cc1ccc(-c2nn(CCC(=O)Nc3ccc(Cl)c(Cl)c3)c(=O)c3ccccc23)cc1`, the activation was 0.86%.
With `COC(=O)CC1=NN(c2ccccc2)C(=O)C1` the figure was 31.5% (active); with `COc1ccc(NC(C)=O)cc1NC(=O)CN1CCN(C2c3ccccc3-c3ccccc32)CC1`, 1.82%.
